From PubChem BioAssay (Tox21)
Several values for one entry are separate records, joined by “and”; a condition that tells them apart may be missing. Equal entries are not always repeated. Records with an inconclusive call do not appear. Where a call stands in place of a potency, no number is given. Activity calls are given as the source filed them. Unless noted, calls come from the whole dose curve; as a rule, active = well fitted curve in the direction sought with a large enough effect in the repeat runs; inconclusive = weak or mixed curves; inactive = no such curve, though single readings can be large; an effect the other way counts as inactive or inconclusive.

What was measured:
[1] = qHTS assay to identify small molecule agonists of the hypoxia (HIF-1) signaling pathway - cell viability counter screen (AID 1224844; calls by dose curve; note: nearly all actives have a fitted effect of over 50% in size)
In short: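 Same wells as the HIF-1 reporter screen; ME-180 cells carrying HRE-bla, 17 hr treatment at 37C; CellTiter-Glo luminescence read after 30 min at room temperature.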

[2] = qHTS assay to identify small molecule agonists of H2AX (AID 1224845; active = well fitted activation curve with a large enough effect in the signal ratio in the repeat runs, not every such curve was filed as active; the % refers to the signal ratio)
In short: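 Wild-type CHO-K1 cells, plated overnight, exposed 3hr at 37C to 15 concentrations (0.76% DMSO final). Lysed, then HTRF anti-pH2AX (S139) cryptate and anti-H2AX-d2 antibodies, 24 hr room temperature; 665/620 nm emission read.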

[3] = qHTS assay to identify small molecule agonists of the hypoxia (HIF-1) signaling pathway (AID 1224846; active = well fitted activation curve with a large enough effect in the signal ratio in the repeat runs, not every such curve was filed as active; the % refers to the signal ratio)
In short: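 In ME-180 cells bearing an HRE-bla construct, 17 h treatment with DMSO-dissolved compounds at 37C was followed by CCF4-AM loading to quantify reporter induction.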

[4] = qHTS assay to identify small molecule agonists of H2AX - cell viability counter screen (AID 1224847; calls by dose curve; note: top concentration of the series differs between compounds; nearly all actives have a fitted effect of over 30% in size)
In short: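 Compounds tested at 15 concentrations were incubated 3 hr at 37C with wild-type CHO-K1 cells; cellular ATP-based luminescence (CellTiter-Glo) indicated viability.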

[5] = qHTS RealTime-Glo MT Cell Viability Assay in HepG2 cells - 24 hour (AID 1224867); note: nearly all actives have a fitted effect of over 50% in size
In short: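 HepG2 cells (600/well) were dispensed with RealTime-Glo reagents, incubated 5 h at 37 °C, then treated with compounds in DMSO for up to 40 h. Nonlytic NanoLuc luminescence reflecting viable cells was read at each stated time point.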

[6] = qHTS RealTime-Glo MT Cell Viability Assay in HEK293 cells - 32 hour (AID 1224868); note: nearly all actives have a fitted effect of over 50% in size; note: potency is the fitted concentration of half-maximal effect
In short: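 HEK293 cells seeded with NanoLuc/prosubstrate reagent, rested 5 h at 37 C, then dosed and kept at 37 C up to 40 h. Nonlytic real-time luminescence from viable cells read at 0, 8, 16, 24, 32 and 40 h.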

[7] = A CellTox Green Cytotoxicity Assay to monitor cytotoxicity in HEK293 cells - 0 hour (AID 1224869); note: nearly all actives have a fitted effect of over 50% in size
In short: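 Homogeneous no-lysis format: HEK293 cell suspension mixed with CellTox Green reagent, seeded, incubated 5 h at 37 C/5% CO2, then dosed by pintool with compound in DMSO.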

[8] = qHTS RealTime-Glo MT Cell Viability Assay in HepG2 cells - 40 hour (AID 1224870); note: nearly all actives have a fitted effect of over 50% in size
In short: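 HepG2 cells (600/well) mixed with RealTime-Glo MT reagent, settled 5 h at 37 C/5% CO2 before compound addition. Nonlytic NanoLuc luminescence from viable-cell prosubstrate reduction read repeatedly during 40 h treatment at 37 C.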

[9] = qHTS assay to identify small molecule antagonists of the estrogen related receptor (ERR) signaling pathway from Tox21 library (AID 1224848); note: nearly all actives have a fitted effect of over 50% in size
In short: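 Compounds dissolved in DMSO are pin-transferred onto ERR reporter cells (2,000 per well) that have settled for 6 h at 37 C. Plates then incubate 18 h at 37 C before ONE-Glo luciferase reagent and a luminescence read 30 min later.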

[10] = qHTS assay to identify small molecule agonists of the estrogen related receptor (ERR) signaling pathway from Tox21 library (AID 1224849; calls by dose curve; note: nearly all actives have a fitted effect of over 15% in size); conditions: ERR reporter cell line, ONE-Glo luciferase, 18 h
In short: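 Reporter cells (ERR, NTP source) treated with Tox21 10K compounds 18 h, 37 C. Readout: ONE-Glo luminescence, 30 min RT.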

Compound	Potency [1]	Potency [2]	outcome [3]	Potency [4]	Potency [5]	Potency [6]	Potency [7]	Potency [8]	Potency [9]	activity change, positive = activation ([10]; at 92.4 µM (top of the series))	activity change, positive = activation ([10]; at 42.5 µM (top of the series))
Cc1cc(CC(=O)O)n(C)c1C(=O)c1ccc(Cl)cc1	inactive	inactive	inactive	inactive	inactive	inactive	inactive	inactive	–	–	–
CC(=O)Nc1ccc(CC(=O)O)cc1	inactive	inactive	inactive	inactive	inactive	inactive	inactive	inactive	inactive	–	–
CN=C(NC#N)NCCSCc1nc[nH]c1C	inactive	inactive	inactive	inactive	inactive	inactive	inactive	inactive	inactive	–	–
O=Cc1ccc(CO)o1	inactive	inactive	inactive	inactive	inactive	inactive	inactive	inactive	inactive	–	–
CCc1cccc(CC)c1N	inactive	inactive	inactive	inactive	inactive	inactive	inactive	inactive	–	–	–
CCCCC(CC)COC(=O)c1ccc(C(=O)OCC(CC)CCCC)cc1 (configuration not stated)	inactive	inactive	inactive	inactive	inactive	inactive	inactive	inactive	inactive	–	–
Cc1cc(C)c(O)c(C)c1	inactive	inactive	inactive	inactive	inactive	inactive	inactive	inactive	inactive	–	–
NC(=O)NC(N)=O	inactive	inactive	inactive	inactive	inactive	inactive	inactive	inactive	–	–	–
OCCOCCOCCOCCOCCO	inactive	inactive	inactive	inactive	inactive	inactive	inactive	inactive	inactive	–	–
COCN(COC)c1nc(N(COC)COC)nc(N(COC)COC)n1	inactive	inactive	inactive	inactive	inactive	inactive	inactive	inactive	inactive	–	–
O=C1CCCCCCCCCCC1	inactive	inactive	inactive	inactive	inactive	inactive	inactive	inactive	–	–	–
Cc1cc(C)cc(O)c1	inactive	inactive	inactive	inactive	inactive	inactive	inactive	inactive	inactive	8.03% (inactive) and 0.796% (inactive)	–
OCC(CO)(CO)CO	inactive	inactive	inactive	inactive	inactive	inactive	inactive	inactive	–	–	–
C=CC(C)(C)C	inactive	–	inactive	inactive	inactive	inactive	inactive	inactive	inactive	–	–
CC/C=C(\C(=O)N[C@@H]1C(=O)N2C(C(=O)OCOC(=O)C(C)(C)C)=C(COC(N)=O)CS[C@H]12)c1csc(N)n1	inactive	inactive	inactive	inactive	inactive	inactive	inactive	inactive	–	–	–
CC1(C)[C@@H](O[C@H]2O[C@H](C(=O)O)[C@@H](O)[C@H](O)[C@H]2O[C@@H]2O[C@H](C(=O)O)[C@@H](O)[C@H](O)[C@H]2O)CC[C@]2(C)[C@H]3C(=O)C=C4[C@@H]5C[C@@](C)(C(=O)O)CC[C@]5(C)CC[C@@]4(C)[C@]3(C)CC[C@@H]12	inactive	–	inactive	inactive	inactive	inactive	inactive	inactive	inactive	–	2.2% (inactive) and 1.06% (inactive)
CCCCCCCCO	inactive	inactive	inactive	inactive	inactive	inactive	inactive	inactive	–	–	–
CCOC(=O)c1ccc(O)cc1	inactive	inactive	inactive	inactive	inactive	inactive	inactive	inactive	–	–	–
C=C1C[C@]23C[C@@]1(O)CC[C@H]2[C@@]12C=C[C@H](O)[C@@](C)(C(=O)O1)[C@H]2[C@@H]3C(=O)O	inactive	–	inactive	inactive	inactive	inactive	inactive	inactive	inactive	4.32% (inactive) and 5.25% (inactive)	–
NCCNCCNCCN	inactive	–	inactive	inactive	inactive	inactive	inactive	inactive	inactive	–	0.597% (inactive)
CC(O)CNCC(C)O (configuration not stated)	inactive	inactive	inactive	inactive	inactive	inactive	inactive	inactive	–	–	–
COc1c(Cl)ccc(Cl)c1C(=O)O	inactive	inactive	inactive	inactive	inactive	inactive	inactive	inactive	–	–	–
CN1CCCC1=O	inactive	inactive	inactive	inactive	inactive	inactive	inactive	inactive	–	–	–
CC(C)c1ccc(C(C)C)cc1	inactive	inactive	inactive	inactive	inactive	inactive	inactive	inactive	–	–	–
Clc1cccc(Cl)c1NC1=NCCN1	inactive	inactive	–	inactive	inactive	inactive	inactive	inactive	–	–	–
OB(O)O	inactive	–	inactive	inactive	inactive	inactive	inactive	inactive	inactive	4.58% (inactive) and 4.55% (inactive)	–
O=c1n(CCCN2CCN(c3cccc(Cl)c3)CC2)nc2ccccn12	inactive	inactive	–	inactive	inactive	13.8 µM (active) and 9.52 µM (active)	inactive	inactive	–	–	–
